From PubChem BioAssay
This is a sample that favours compounds with a hit; in the whole collection about 19% have one here.
KB-V1 MDR tox: KB-V1 MDR subline cytotoxicity. KB-V1 MDR cells viability, CellTiter-Glo, 72 h. Potency, µM (doses to about 46.1 µM), usual class: cytotoxic. 400,000 compounds, 3.4% hits. AID 1347076; also: nearly all actives have a fitted effect of over 60% in size
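Luminescent ATP read-out (CellTiter-Glo, 10 min) measures survival of drug-selected KB-V1 MDR cells after 72 h, 37 degrees C compound exposure. Medium: phenol-red-free DMEM, 10% FBS. Values from fitted concentration-response curves.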
TDP1 cell CPT: growth inhibition of DT40 Tdp1-/-;hTDP1 cells with camptothecin (screen for TDP1 inhibitors). chicken DT40 Tdp1-/-;hTDP1 cells + 20 nM CPT, ATP luminescence, 48 h. Potency, µM (doses to about 46.2 µM), without a hit: top-dose activity change, negative = growth inhibition, usual class: inhibitors. 420,000 compounds, 12% hits. AID 686979; also: nearly all actives have a fitted effect of over 55% in size
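Chicken DT40 Tdp1-/- cells complemented with human TDP1, 400 cells/well, exposed to compounds plus 20 nM camptothecin for at least 48 h at 37 C; viability read as ATP content by CellTiter-Glo luminescence.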
HT1080NT lethal: kills 2HG-producing HT-1080-NT fibrosarcoma cells | 360,000 compounds, 1.6% hits | AID 686970 | Potency, µM (titrated, usually from 46.1 µM), inactives show at the top dose activity, negative = less viability, most hits filed as cytotoxic | HT-1080-NT fibrosarcoma viability, CellTiter-Glo ATP luminescence, 48 h;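 also: NT is the 2HG producing partner of a matched IDH1 knockdown line; 0% = DMSO-treated cells and -100% = media-only wells without cells; nearly all actives have a fitted effect of over 55% in size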
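A 48-hour cytotoxicity screen used HT-1080-NT cells plated 2 hours before compound delivery. ATP-based CellTiter-Glo luminescence measured viability, normalized to DMSO and no-cell controls.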
KB-3-1 cytotox: KB-3-1 parental cell cytotoxicity. KB-3-1 viability, CellTiter-Glo ATP luminescence, 72 h. Potency, µM (doses to about 46.1 µM), hits mostly cytotoxic. 400,000 compounds, 1.4% hits. AID 1347075; also: nearly all actives have a fitted effect of over 60% in size
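KB-3-1 parental drug-naive adenocarcinoma cells in DMEM/10% FBS, incubated 72 h at 37 C with pin-transferred compounds across a concentration series. Viability by CellTiter-Glo luminescence; concentration-response curves fitted after normalization.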
HT1080 IDH1KD tx: HT-1080 IDH1 knockdown cell toxicity (counter line); HT-1080 IDH1 knockdown viability, ATP luminescence, 48 h; Potency, µM (doses to about 46.1 µM), without a hit: top-dose activity, negative = toxicity, usual class: cytotoxic; 360,000 compounds, 2% hits; AID 686971;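 also: 0% = DMSO wells and -100% = cell-free medium wells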
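HT-1080-IDH1KD cells (IDH1 knocked down), 750/well in RPMI with 5% FBS, treated with compound 48 h at 37 degrees C. Viability by CellTiter-Glo luminescence, normalised to DMSO and no-cell wells; concentration-response curves classed.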
DT40 TDP1 no CPT: qHTS for Inhibitors of human tyrosyl-DNA phosphodiesterase 1 (TDP1): qHTS in cells in absence of CPT. Potency, µM (top dose mostly 46.2 µM), for inactives: top-dose activity change, negative = growth inhibition, actives largely listed as inhibitors. DT40 Tdp1-/- hTDP1 cells, no CPT, ATP luminescence, 48 h. 420,000 compounds, 15% hits; also: nearly all actives have a fitted effect of over 55% in size
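Stably hTDP1-transfected Tdp1-null chicken DT40 cells were treated with library compounds minus camptothecin and grown for at least 48 hr at 37 °C, after which cellular ATP was quantified by luminescence.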
* = called active by the depositor; i = inactive; ? = inconclusive; nt = not tested or not shown; [ ] = dose if it differs, or a comment. Calls follow the shape of the dose curve; as a rule, active = well fitted curve in the direction sought with a large enough effect; inconclusive = small, poorly fitted or top-dose-only effect, or another doubt; inactive = no such curve, though single readings can be large; an effect the other way counts as inactive or inconclusive. Unless noted, % is scaled to controls: 0 for no effect and ±100 for the full control effect; potency is read from the fitted curve at half-maximal effect.

SMILES	KB-V1 MDR tox	TDP1 cell CPT	HT1080NT lethal	KB-3-1 cytotox	HT1080 IDH1KD tx	DT40 TDP1 no CPT
COc1cc(/C=N/O)cc(Cl)c1OC	i	1%	4%	i	8%	-24%
CC(=O)Nc1ccc(S(=O)(=O)N2CCCC(C(=O)N3CCN(c4ccccc4)CC3)C2)cc1 (stereo unspecified)	i	23µM*	-5%	i	-1%	21µM*
O=C1CSC(=S)N1N=Cc1ccccc1O	i	?	3%	i	7%	9.2µM*
Cc1ccccc1C(=O)NNc1ccc(-c2csnn2)cc1	i	4%	?	i	8.2µM*	-17%
CCC(=O)N1CCC1(C)C(=O)NCc1ccc(SC)cc1 (stereo unspecified)	i	-6%	13%	i	?	2%
CCOC(=O)CN1C(=O)S/C(=C/c2ccc(N3CCCCC3)o2)C1=O	i	-22%	27%	i	17%	-12%
O=C1CC[C@@H](C(=O)NCC2Cc3cc(Cl)cc(-c4ccc5[nH]ccc5c4)c3O2)N1 (stereo partly specified)	nt	-4%[9.04 µM]	nt	nt	nt	-25%
O=[N+]([O-])c1cccc(S(=O)(=O)N2CCN(c3nc(-c4ccccc4)nc4ccccc34)CC2)c1	i	-1%	nt	?	nt	-8%
COc1ccc(Cl)cc1NC(=O)Cn1nnc2sc(-c3ccccc3)cc2c1=O	i	?	nt	i	nt	?
O=C(OCc1nc2ccsc2c(=O)[nH]1)c1ccccc1	i	?	18%	i	8%	-35%
Cc1ccc(S(=O)(=O)N2CCCCC2)cc1NC(=O)C1CCN(C(=O)OC(C)(C)C)CC1	i	?	-11%	i	-13%	16µM*
Cc1nn(-c2ccccc2)c(C)c1/C=N/NC(=O)c1cc(-c2cccs2)[nH]n1	?	0.82µM*	?	0.52µM*	?	0.0082µM*
CCOC(=O)C1(CC)CC(CSc2nc3ccccc3[nH]2)OC1=O (stereo unspecified)	i	?	3%	i	2%	?
O=C(N/N=C/c1ccc[nH]1)c1cc(-c2cccs2)nc2ccccc12	?	?	?	?	?	21µM*
Oc1c(Br)cc(Br)cc1CNc1nccs1	?	-21%	-14%	i	-16%	-7%
CN(CC(=O)Nc1ccc(F)cc1)C(=O)c1cccc(NS(=O)(=O)c2ccccc2)c1	i	-2%	3%	i	1%	2%
COc1ccc(CC(N)c2csc(NC(=O)c3ccc(F)cc3)n2)cc1 (stereo unspecified)	i	?	21µM*	i	?	23µM*
CCOC(=O)c1cc(-c2ccc(OC)cc2)n(CCC(=O)NCCc2ccccc2)c1C	nt	21µM*	nt	nt	nt	18µM*
O=c1oc2ccc3ccccc3c2cc1-c1nnc(Nc2cccc(C(F)(F)F)c2)s1	i	-14%	nt	i	nt	-4%
O=C(NC1CC1)c1ccc2c(c1)N(Cc1ccccc1)CCS2	i	?	-6%	i	-13%	-21%
CN1c2ccccc2C2(C)CCCC3=Cc4cccc([N+](=O)[O-])c4OC312 (stereo unspecified)	?	?	-3%	?	-19%	16µM*
COc1ccccc1/C=C/C=N/n1c(-c2ccc(Cl)cc2)n[nH]c1=S	i	?	6%	i	5%	16µM*
CC(C)CCn1c(=O)c2ccccc2n2c(CN(C)Cc3ccccc3)nnc12	?	23µM*	-3%	i	-7%	16µM*
COc1cc(OC)cc(C(=O)NC(=S)NCCc2ccccc2)c1	i	-30%	?	i	35µM*	?
CC(c1ccccc1)N1C(=O)/C(=C/c2ccncc2)SC1=S (stereo unspecified)	?	?	?	?	?	23µM*
SMILES	KB-V1 MDR tox	TDP1 cell CPT	HT1080NT lethal	KB-3-1 cytotox	HT1080 IDH1KD tx	DT40 TDP1 no CPT
Cc1cc(Br)ccc1OCC(=O)NNC(=O)C(=O)Nc1ccccc1	i	12%	-14%	i	-9%	2%
CCOc1ccc(NC(=O)c2cc(F)c(F)cc2Cl)cc1OCC	i	6%	20%	i	8%	-4%
CC12CCC(CC1O)C2C(=O)O (stereo unspecified)	i	7%	6%	i	7%	-4%
COc1cccc(CN2CCC2(C)C(=O)Nc2cccc(Oc3ccccc3)c2)c1OC (stereo unspecified)	?	23µM*	-28%	i	?	21µM*
O=C(O)CN1C(=O)/C(=C/c2ccc(N3CCCCC3)o2)SC1=S	i	?	-11%	i	-1%	23µM*
CCCCN(C(=O)c1ccc(-c2ccc([N+](=O)[O-])cc2)o1)c1c(N)n(CCCC)c(=O)[nH]c1=O	i	?	0%	i	-5%	16µM*
Cc1cc(Cl)ccc1NC(=S)NCc1cccs1	?	-4%	18µM*	i	?	?
COc1ccc(NC(=O)c2oc3ccccc3c2NC(=O)c2cc(C)cc(C)c2)c(OC)c1	i	3%	nt	i	nt	-29%
Cc1cc(C)n2nc(SCC(=O)N(CCC#N)c3ccc(F)cc3)nc2n1	i	-8%	5%	i	-8%	-9%
CCOc1ccc(/C=C2\SC(N3CCCCC3)=NC2=O)cc1	i	6.5µM*	-4%	i	0%	2.9µM*
CCC1(c2ccccc2)NC(=O)N(CC(=O)Nc2ccc(S(=O)(=O)Nc3ncccn3)cc2)C1=O (stereo unspecified)	i	6%	1%	i	2%	5%
CC(=O)Nc1ccc(NC(=O)c2c(-c3ccccc3Cl)noc2C)cc1	i	0%	4%	i	6%	8%
CN(C)S(=O)(=O)N(CC(=O)NCCSCc1cccc(Cl)c1)c1ccccc1	?	?	nt	i	nt	23µM*
CCOc1cc(/C=N/NC(=O)C(=O)N2CCCC2)ccc1O	?	5%	6%	i	9%	-3%
Cc1ccc(S(=O)(=O)N2CCC(n3c(C)nc4cccnc43)CC2)c(C)c1	i	6.5µM*	nt	i	nt	7.3µM*
O=C(NCCc1ccccc1)C1CCC(=O)N(Cc2cccc(C(F)(F)F)c2)C1 (stereo unspecified)	nt	-16%	-6%	nt	-5%	-21%
O=C(O)C1=C(C2CCCCC2)C(=O)c2ccccc21	i	-25%	-2%	i	-8%	-30%
